Experimental data: PubChem BioAssay AID1259415 (National Center for Advancing Translational Sciences (NCATS), 2018)
Hit rate of the full screen: of about 410,000 compounds, about 18,000 (4.4%) were called active. Inconclusive results (about 7%) are left out. What follows is part of a selection rich in actives, with near analogues and random picks from the rest. A number with no mark means an inactive call. Rule as the data show it: active = activity change below about -60%; inconclusive = no clear call, values can overlap the other calls; inactive = above about -39%.

Assay: qHTS Assay for inhibitors of the human cytomegalovirus (HCMV)
Conditions: HFF cells, HCMV-luciferase reporter, 72 h; at 57.5 µM; stronger effect = lower value
Outline: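 Compounds were evaluated in HFFs infected with an HCMV luciferase reporter virus (MOI 1 PFU/cell). Luciferase in lysates collected 72 h post infection served as the replication measure.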
% is scaled to controls: 0 for no effect and ±100 for the full control effect.

Compound | activity change, negative = inhibition
COc1cccc(C(=O)NCc2ccc3c(c2)CCN3C(=O)c2ccncc2)c1 | 8.47%
CCc1ccc(CN(Cc2ccco2)C(=O)COc2ccc(Cl)c(C)c2)cc1 | -9.02%
CCCN(CCC)C(=O)Cn1c(=O)n(-c2ccc(Cl)cc2)c(=O)c2c3c(sc21)CCCCC3 | 7.98%
C/C(N)=C(/C#N)C(=O)COC(=O)CNS(=O)(=O)c1ccc(C)cc1 | -80.1% (active)
O=C(CSc1oc(-c2ccco2)nc1S(=O)(=O)c1ccccc1)c1ccc(Cl)cc1 | -17.5%
Cc1ccc(NC(=O)Cn2cnc3nc4c(cc3c2=O)CCCC4)cc1Cl | 19.1%
CC(NC(=O)CN(C)S(=O)(=O)c1ccc(F)cc1)C1CC2CCC1C2 (stereo not given) | 5.39%
Cc1cc(NC(=O)CSCc2ccccc2C)no1 | -34.5%
CCN1CCN(Cc2c(O)ccc3oc(C)c(C(=O)Nc4ccc(C)cc4C)c23)CC1 | -4.07%
O=C(COC(=O)c1cncc(Br)c1)Nc1ccc(S(=O)(=O)N2CCOCC2)cc1 | -8.88%
CC(=O)Nc1ccc(NC(=O)CSc2nnc3c4cc(Br)ccc4n(C)c3n2)cc1 | 38.8%
Cc1ccc(CNC(=O)CCc2c(C)nc3nc(CNC(=O)OC(C)(C)C)nn3c2C)cc1 | -10.3%
O=C(CSc1ccc(/C=N/NC(=O)c2cccc(F)c2)o1)Nc1ccccc1 | -21.6%
Cc1cccc(OCCNC(=S)NC(=O)c2cccnc2)c1 | -37.9%
Cn1c(=O)n(C)c(=O)n(CC(=O)N2CCCCC2)c1=O | 32.3%
Cc1cccc(-n2ccnc2SCC(=O)Nc2cc(C(F)(F)F)ccc2Cl)c1 | -18.2%
Cc1cccc(C(=O)OCC(=O)NC(C)C2CC3CCC2C3)c1O (stereo not given) | 50.9%
Cn1cc(-c2ccccc2)cc(C#N)c1=O | -1.91%
COc1ccc(S(=O)(=O)NCC(c2ccc(N(C)C)cc2)N2CCc3ccccc32)cc1OC (stereo not given) | 34.1%
CCOC(=O)c1c(C)[nH]c(C)c1C(=O)COC(=O)/C=C/c1cccc([N+](=O)[O-])c1 | -7.36%
COc1ccc(OC)c(-c2nc(C(N)=O)c3c(n2)n(-c2ccc4c(c2)OCO4)c(=O)n3C)c1 | 3.83%
CCc1n[nH]c(=S)n1/N=C/c1c[nH]c2ccc(Br)cc12 | -6.5%
Cc1ccsc1CN(C(=O)c1oc2ccc(Br)cc2c1C)C1CCS(=O)(=O)C1 (stereo not given) | 30.1%
COc1ccc(OC)c(NC(=O)C2CCCN(S(=O)(=O)c3ccc4c(c3)CCCC(=O)N4)C2)c1 (stereo not given) | 5.92%
O=C1CSc2ccc(S(=O)(=O)NCc3ccccc3)cc2N1 | 0%
COc1cccc(NC(=O)c2ccc3nc(CCc4ccccc4)oc3c2)c1 | 41.2%
O=C(COC(=O)c1ccccc1C(=O)N1CCN(c2ccccc2)CC1)NCc1ccccc1 | -62.6% (active)
N#C/C(=C(\O)CCl)c1nnc2n1CCCCC2 | -20.4%

Compound | activity change, negative = inhibition
O=C(NN1C(=O)C2C3C=CC(O3)C2C1=O)c1ccncc1 (stereo not given) | -8.47%
COc1ccc(CN2C(=O)CC(Cc3ccc(C)cc3)C2=O)cc1OC (stereo not given) | -12.9%
COCCCNC(=O)c1c(NC(=O)c2cc(=O)c3cc(C)c(C)cc3o2)sc2c1CCCC2 | 11.5%
Cc1cc2c(cc1C)N1C(=O)c3cc4ccccc4cc3NC(=O)C1C(=O)N2 (stereo not given) | -73.2% (active)
CC(C)CNC(=O)CC(c1ccccc1)c1c(O)ccc2ccccc12 (stereo not given) | 16%
Cc1ccc(Cl)cc1N(C)C(=O)Cn1nc(Cc2cccnc2)c2ccccc2c1=O | -61.7% (active)
O=C1CCCC2=C1C(c1cccs1)CC(=O)N2c1ccc(F)cc1 (stereo not given) | 18.4%
Cc1ccc(C)c(OCCC(=O)Nc2cccc(S(=O)(=O)N3CCCC3)c2)c1 | -23.7%
COc1ccc(-c2noc(CCC(=O)N(C)c3ccccc3C)n2)cc1 | -35.9%
COc1ccc(S(=O)(=O)Nc2cccnc2)c(Cl)c1Cl | -8.35%
O=C(NCC(c1cccs1)N1CCOCC1)c1cc(Cl)ccc1[N+](=O)[O-] (stereo not given) | -16.2%
Cc1ccc2cc(CCNC(=O)c3c(-c4ccccc4Cl)noc3C)c(=O)[nH]c2c1 | -94.6% (active)
CCCC(=O)Nc1cc(C(=O)NCc2ccc(OC)cc2)ccc1S(=O)(=O)c1ccc(Cl)cc1 | 12.9%
Fc1ccc(-n2ncc3c(Nc4ccc(Oc5ccccc5)cc4)ncnc32)cc1 | -35.2%
COc1ccc2ncc3c(-c4ccc(C)c(C)c4)nn(CC(=O)NC4CCCC4)c3c2c1 | 14.2%
O=C(NCC1CCCCC1)NCC1CCCCC1 | -74.2% (active)
CC(=O)Nc1ccc(-c2csc(NC(=O)Nc3ccccc3)n2)cc1 | -99.1% (active)
CCN(CC)CCn1c(=S)[nH]c2ncccc2c1=O | -27.4%
COc1ccc(NC(=O)C2Cc3c(-c4cccc(NC(C)=O)c4)ccnc3O2)cc1OC (stereo not given) | -67.8% (active)
O=C1C=C(c2cccc(Cl)c2O)C[C@@H](c2ccc(F)cc2)C1 | 15.9%
O=C(CSc1nnc(-c2ccccc2F)o1)Nc1cccc(C(F)(F)F)c1 | 98.3%
Cc1cc(C)c(NC(=O)Cn2c(SCC(=O)NCc3ccccc3)nc3ccccc32)c(C)c1 | -0.705%
CCN1C(=O)N[C@@H](CCc2ccccc2)C(C(=O)OC)=C1C | -1.16%
Cc1cc(C(=O)OCC(=O)Nc2c(F)cccc2F)c(C)n1C1CC1 | -2.16%
COc1ccccc1NC(=O)CN1C(=O)c2ccccc2Sc2ccc(C(=O)N3CCCC3)cc21 | 14.4%
O=C(NNc1cc(Cl)cc(Cl)c1)c1c(F)cccc1Cl | -68.5% (active)
O=C(COC(=O)c1cc([N+](=O)[O-])ccc1NCc1ccccc1)NC1CCCCC1 | -19.2%
